Common to all, as to format: functional
The target of test [1] is Solute carrier family 2, facilitated glucose transporter member 1 (Homo sapiens) (UniProt P11166). As to the kind of experiment: ST_JUDE_LEISH: Cytotoxicity at 2uM final concentration against transgenic Leishmania Mexicana promastigotes LmGLUT1 that are glucose transport deficient and complemented with the human glucose transporter GLUT1. Activity is measured by DNA content using SYBR green in vitro.

The target of test [2] is Hexose transporter 1 (Plasmodium falciparum) (UniProt O97467). As to the kind of experiment: ST_JUDE_LEISH: Cytotoxicity at 2uM final concentration against transgenic Leishmania Mexicana promastigotes LmPfHT that are glucose transport deficient and complemented with the Plasmodium falciparum hexose transporter. Activity is measured by DNA content using SYBR green in vitro.

Test [3] deals with Glucose transporter (Leishmania mexicana) (UniProt O61059). The test can be described thus: ST_JUDE_LEISH: Cytotoxicity at 2uM final concentration against transgenic Leishmania Mexicana promastigotes LmGT2 that are glucose transport deficient and complemented with the L. Mexicana glucose transporter 2. Activity is measured by DNA content using SYBR green in vitro.

Sequence of Solute carrier family 2, facilitated glucose transporter member 1 (Homo sapiens) (P11166 whole entry): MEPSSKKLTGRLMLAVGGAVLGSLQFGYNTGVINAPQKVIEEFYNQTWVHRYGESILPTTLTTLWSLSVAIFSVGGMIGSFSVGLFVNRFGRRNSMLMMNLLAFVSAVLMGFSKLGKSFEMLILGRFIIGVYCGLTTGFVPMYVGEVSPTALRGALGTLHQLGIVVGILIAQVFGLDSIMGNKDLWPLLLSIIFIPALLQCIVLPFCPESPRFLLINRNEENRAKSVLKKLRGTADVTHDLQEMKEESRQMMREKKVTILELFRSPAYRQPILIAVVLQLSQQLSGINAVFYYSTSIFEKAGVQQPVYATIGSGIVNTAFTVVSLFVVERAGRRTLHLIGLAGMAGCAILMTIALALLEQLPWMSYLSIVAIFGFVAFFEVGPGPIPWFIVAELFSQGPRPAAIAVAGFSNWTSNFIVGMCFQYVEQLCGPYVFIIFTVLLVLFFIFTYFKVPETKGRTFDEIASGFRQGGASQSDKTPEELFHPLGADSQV

Regarding `C[C@@H](CC1CCCCC1)NCc1cccc(NS(=O)(=O)c2ccc(O)c(-c3ccno3)c2)c1`, the figures for the inhibition in test [1], in test [2] and in test [3] were 10.7%, 8.37% and 14.5%, respectively.

Consider `CS(=O)(=O)CCNCc1cccc(-c2cc3c(Nc4ccc5c(cnn5Cc5ccccc5)c4)ncnc3s2)c1`, for which the inhibition (in general, the relative decrease from the control value, in per cent) in test [1] is 2.62%; in test [2], -0.73%; in test [3], 0.63%.

`Cc1ccc(Cn2ncc(N3CCNCC3)c(Cl)c2=O)cc1NC(=O)Nc1ccc(-c2ccccc2)cc1`: the inhibition in test [1] was -0.01%; in test [2], 2.78%; in test [3], 2.01%.

Regarding `CCCC(CNCc1cccc(I)c1)CNc1cc(=O)c2ccccc2[nH]1` (stereo not drawn), the results for the inhibition in test [1], in test [2] and in test [3] were 1.04%, 2.83% and 2.67%, respectively.

As for `CCN(CCCN1CCCCC1)c1cc(C)nc(Nc2ccc(C)cc2Cl)n1`, the inhibition is 9.81% in test [1], 7.68% in test [2] and 7.34% in test [3].

Turning to `COc1ccc(-c2cccc(NC(=O)c3ccc(C#N)cc3)c2)cc1CN1CCCC1`, the inhibition in test [1] worked out at 11.3%; in test [2], 11.1%; in test [3], 2.91%.

For `CC(CN1CCN(C)CC1)C(=O)Nc1cccc(-c2cccc(-c3nc4cc(F)ccc4[nH]3)c2)c1` (stereo not drawn), the inhibition in test [1] came to 6.87%; in test [2] it was 5.83%; in test [3], 5.91%.

Consider `CCCCNCc1ccc(-c2nc(CN(CCCn3ccnc3)C(=O)C3COc4ccccc4O3)cs2)cc1` (stereo not drawn), for which the inhibition in test [1] was 0.43%; in test [2] it was 4.78%; in test [3] it was -0.46%.

For the compound `CCc1cc(-c2onc(C)c2-c2cc3ccccc3o2)c(O)cc1OC`, the inhibition in test [1] was 1.25%; in test [2] it was -1.2%; in test [3], -0.24%.

`c1ccc2c(c1)CN(CC1CCOCC1)CC1(CCN(Cc3c[nH]c4cnccc34)CC1)O2`: the inhibition in test [1] came out at 0.57%; in test [2], 1.23%; in test [3], 0.88%.

Turning to `CCc1cc(NC2CCN(C)CC2)nc(Nc2ccc(C)cc2)n1`, the inhibition was 7.94% in test [1], 4.93% in test [2] and -1.22% in test [3].

For `COc1ccc(-c2ccc(NC(=O)c3ccc(C#N)cc3)cc2)cc1CNC(C)C`, the inhibition was found to be 4.24% in test [1], 3.24% in test [2] and 2.38% in test [3].

For the compound `CN(C)[C@@H]1C(O)=C(C(N)=O)C(=O)[C@@]2(O)C(O)=C3C(=O)c4c(O)ccc(C#Cc5ccccn5)c4C[C@H]3C[C@@H]12`, the figures for the inhibition in test [1], in test [2] and in test [3] were 1.83%, -0.62% and 0.74%, respectively.

Turning to `Cc1cnc(Nc2ccccc2)nc1NCCC(=O)Nc1ccccc1`, the inhibition in test [1] came to 6.97%; in test [2], 8.48%; in test [3] it was 3.62%.

`Cc1ccccc1C1CCN(C2CCC(NC(=O)c3ccc4c(c3)-c3nocc3C(C)O4)CC2)CC1` (stereo not drawn): the inhibition in test [1] stood at 5.85%; in test [2] it was 4.08%; in test [3] it was 5.18%.

With `CN(C)CCOc1cc(NC(=O)Nc2ccc(Cl)cc2C(F)(F)F)ccc1I`, the inhibition was 3.57% in test [1], 1.15% in test [2] and -3.2% in test [3].

`c1ccc(Oc2ccc(Nc3ccnc4cc(-c5ccc(CNCCN6CCOCC6)o5)ccc34)cc2)nc1`: the inhibition in test [1] is 2.93%; in test [2], 2.52%; in test [3] it was 2.3%.

On to `CCCCN(CCCC)CCNC(=O)c1ccc(-c2nc3cc(Cl)ccc3[nH]2)c(OCC)c1`, for which the inhibition came out at 4.49% in test [1], 2.11% in test [2] and 4.26% in test [3].

On to `O=C(NCCNc1ccnc(Nc2ccc(F)cc2)n1)Nc1ccccc1F`, for which the inhibition in test [1] is 2.71%; in test [2], 1.86%; in test [3], -2.84%.

Take `COc1ccc(OC)c(NC(=O)CSc2nc(-c3ccccc3Cl)ns2)c1`: the inhibition in test [1] is 0.9%; in test [2], 0.98%; in test [3], -1.15%.

Consider `CCn1c(CN2CCC(C)CC2)nc2cc(NC(=O)c3cccs3)ccc21`, for which the inhibition in test [1] was determined as 9.93%; in test [2], 9.8%; in test [3], 12.5%.

Regarding `O=S(=O)(NCCN1CCCC1)c1ccc(-c2ccc(CN3Cc4ccccc4C3)cc2)s1`, the inhibition in test [1] is -0.63%; in test [2], -0.5%; in test [3] it was -2.59%.

For `CC[C@H](C)CNC(=O)c1cncc(-c2cccc(CN(C)C3CCN(C)CC3)c2)c1`, the inhibition in test [1] came to 2.22%; in test [2] it was 2.75%; in test [3] it was 3.37%.

`Cc1cc(Nc2ccc(O)cc2)nc2cccc(O)c12`: the inhibition in test [1] was found to be 2.06%; in test [2], 0.79%; in test [3], 3.84%.

In the case of `O=C(Nc1cc(Cl)ccc1O)c1ccc(Oc2ccc(C(=O)Nc3cc(Cl)ccc3O)cc2)cc1`, the inhibition in test [1] was -1.36%; in test [2], -1.96%; in test [3], -1%.

Turning to `CC1CCCCC1N(C)C1CCN(CCCNC(=O)C=Cc2cccc(C(F)(F)F)c2)CC1` (stereo not drawn), the inhibition in test [1] came out at 4.22%; in test [2] it was 2.29%; in test [3] it was 1.79%.

For `COc1ccc2nccc([C@@H](O)CN3CCC(NCc4ccc5c(c4)sc(=O)n5C)CC3)c2c1`, the inhibition in test [1] was -0.15%; in test [2], 0.84%; in test [3] it was -1.7%.

Regarding `O=C(NCc1ccccc1[S+]([O-])c1ccccc1CO)C(F)(F)F` (stereo not drawn), the inhibition in test [1] is -1.33%; in test [2], -0.32%; in test [3], 0.55%.

`CCOC(=O)NC1=NC(C)(C)N(OCc2ccc(Cl)c(Cl)c2)C(NC(=O)OCC)=N1`: the inhibition worked out at 3.54% in test [1], 2.08% in test [2] and 2.54% in test [3].

Regarding `CC(C)N(CCOc1ccc2c(c1)N(C(=O)Nc1cc(Br)cc(C(F)(F)F)c1)CC2)C(C)C`, the inhibition in test [1] is 3.92%; in test [2] it was 2.23%; in test [3], 1.38%.

With `CO/N=C(\C)c1ccc2c(c1)CCN(CCC1CCC(NC(=O)/C=C/c3ccc(F)cc3)CC1)CC2` (stereo not drawn), the values for the inhibition in test [1], in test [2] and in test [3] were 6.29%, 3.02% and 11.2%, respectively.

As for `COc1ccc(NC(=O)CSc2nc(-c3ccccc3Cl)ns2)cc1OC`, the figures for the inhibition in test [1], in test [2] and in test [3] were -0.51%, -0.5% and 2.58%, respectively.

For the compound `C=CCC1OC(=O)c2cc(OC)cc(OC)c21` (stereo not drawn), the figures for the inhibition in test [1], in test [2] and in test [3] were 89.1%, 84.4% and 86.9%, respectively.

`O=C(c1cccc(-c2ccc(-c3nc4cc(C(F)(F)F)ccc4[nH]3)cc2)c1)N1CCCCC1CN1CCC(O)C1` (stereo not drawn): the inhibition in test [1] came out at 0.99%; in test [2] it was 1.44%; in test [3] it was 2.26%.

On to `O=C(/C=C/c1ccc(Cl)c(Cl)c1)NCCCCCCN1CCN(C(=O)Nc2cc(F)cc(F)c2)CC1`, for which the inhibition turned out to be 5.47% in test [1], 5.75% in test [2] and 7.38% in test [3].

Take `CN(C)CCOc1cc(NC(=O)Nc2ccc(-c3ccncc3)c(Cl)c2)ccc1I`: the inhibition in test [1] was found to be 2.24%; in test [2] it was 1.09%; in test [3], 1.54%.
